In the library only some 2.3% were active in any assay of this set; here they are far more common.
Jurkat NFkB inh: inhibitors of the PMA/ionomycin-induced NF-kB reporter in Jurkat cells. PMA/ionomycin-induced NF-kB luciferase reporter, luminescence. inhibition, % at 4 µM. hit rate 0.53% among 330,000; in the data active = inhibition above about 50%
697 NFkB inh: inhibitors of the PMA/ionomycin-induced NF-kB reporter in 697 B cells | 697 B-cell NF-kB luciferase reporter, 16 h | inhibition, % at 4 µM | hit rate 0.33% among 330,000; in the data active = inhibition above about 35%
MITF TRPM1 inh: reduces MITF-dependent TRPM1 promoter luciferase signal | SK-MEL-5 TRPM1 promoter luciferase, 24 h | inhibition, % at 12.5 µM | hit rate 0.83% among 330,000;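 active = mean inhibition across replicates of 60% or more, whatever share of single replicates reaches that level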
Shn3 inh set2: reduces Shn3 3'UTR luciferase signal in osteoblasts. Clone20 osteoblast Shn3 3'UTR firefly luciferase, 24 h. AID 588674. hit rate 0.52% among 360,000. inhibition, % at 12.5 µM;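 active = mean inhibition of at least 75% with every replicate also reaching 75%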
LMP1 NFkB inh: Epstein-Barr LMP1 NF-kappaB reporter inhibition; inhibition, % at 12.5 µM; LMP1-induced NF-kappaB luciferase reporter cells, luminescence; hit rate 0.69% among 350,000; in the data active = inhibition above about 41%
Gli-Sufu block: Gli-Sufu pathway antagonism | Sufu-KO-LIGHT fibroblasts, Gli luciferase reporter luminescence | inhibition, % at 5 µM | hit rate 0.74% among 340,000 | AID 588413;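 active = inhibition above about 55%, limit read from the data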
Jurkat NFkB conf: lowers PMA/ionomycin-induced NF-kB signal in Jurkat cells | shares compounds with Jurkat NFkB inh | hit rate 27% among 2,700 | inhibition, % at 4 µM | AID 435020 | Jurkat NF-kB luciferase, 16 h;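 active = inhibition reaching about 45% at 4 µM in either replicate, limit read from the data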
Numbers stand for hits; 0 = inactive; - = not tested or not shown.

SMILES	Jurkat NFkB inh	697 NFkB inh	MITF TRPM1 inh	Shn3 inh set2	LMP1 NFkB inh	Gli-Sufu block	Jurkat NFkB conf
Cc1ccc(C(=O)NCCCN2CCOCC2)cc1S(=O)(=O)N1CCOCC1	0	0	0	0	0	0	-
COc1cccc(OC)c1NC(=O)Cn1nc(-c2ccc3c(c2)OCCO3)ccc1=O	0	0	0	0	0	0	-
O=C(Nc1ccc(-c2nc3ccc(NC(=O)c4cccs4)cc3[nH]2)cc1)c1cccs1	91	0	79	0	0	0	0
COc1ccccc1-n1cnc2cc(NCc3cccs3)ccc21	51	0	0	0	0	0	0
COc1cc(OC)c(/C=C2\C(=O)Nc3ccccc32)c(OC)c1	56	0	-	-	-	0	54
CCOC(=O)c1[nH]c(C)c(/C(O)=C2\C(=O)C(=O)N(CCCN3CCOCC3)C2c2cccs2)c1C (stereo not drawn)	54.8	0	0	0	0	0	0
Cc1cc(C)cc(C(=O)Nc2ccc(N3CCCC3)cc2)c1	0	0	0	0	0	0	0
Cc1ccc(NC(=O)CCC(=O)NNC(=S)Nc2ccccc2)c(C)c1	0	0	0	0	0	0	-
O=C(NCc1ccc2c(c1)OCO2)c1ccccc1Cl	0	0	0	0	0	0	-
COc1ccc(S(=O)(=O)NCC2CCCN(C(=O)CN3CCCCC3)C2)cc1 (stereo not drawn)	0	0	0	0	0	0	-
COC(=O)Nc1sc(C(=O)N(C)C)c(C)c1C(=O)OC	0	0	0	0	0	0	-
COc1cc(CNCCc2ccc(S(N)(=O)=O)cc2)ccc1OCc1ccc(Cl)cc1	0	0	0	0	0	0	-
O=C(CCN1C(=O)C2CCCCC2C1=O)Nc1nc2ccc(F)cc2s1 (stereo not drawn)	0	0	0	0	0	0	0
COc1cc(/C=C(\C#N)C(=O)Nc2cccc(C(=O)O)c2)ccc1OCc1ccc(Cl)cc1	0	0	0	0	0	0	0
COc1cc(N=Nc2ccc3ccccc3c2)ccc1O	0	0	0	0	0	0	-
CSc1cccc(N2CC(C(=O)NCCN3C(=O)S/C(=C\c4cccnc4)C3=O)CC2=O)c1 (stereo not drawn)	0	0	0	0	0	0	-
O=c1[nH]c(-c2ccccn2)cc2ccccc12	62	0	0	0	0	0	0
CC(C)N(C(=O)c1sc2cc([N+](=O)[O-])ccc2c1Cl)C(C)C	0	0	0	0	0	0	-
CCOc1ccccc1NC(=O)N1CCC(NC(=O)c2cccc(C)c2)CC1	0	0	0	0	0	0	-
CC(=O)NC(CCS(C)(=O)=O)C(=O)Nc1cccc(C)c1 (stereo not drawn)	0	0	0	0	0	0	-
O=C(Nc1ccccc1N1CCCCC1)C1=COCCO1	0	0	0	0	0	0	-
O=C(COC(=O)c1nc(Cl)ccc1Cl)c1ccc[nH]1	0	0	0	0	0	0	-
Cc1ccc2nc(SCC(=O)Nc3cc(C(F)(F)F)ccc3N3CCOCC3)[nH]c2c1	52.0	0	0	0	0	0	56.1
CCOc1ccccc1/C=N/NC(=O)c1cccc(Cl)c1	0	0	0	0	0	0	-
CC(=O)c1c(O)cc(=O)n(-c2ccccc2)c1-c1ccc(Cl)cc1	0	0	0	0	0	0	-
SMILES	Jurkat NFkB inh	697 NFkB inh	MITF TRPM1 inh	Shn3 inh set2	LMP1 NFkB inh	Gli-Sufu block	Jurkat NFkB conf
CCCCn1cnc2c(c(-c3ccccc3)c(-c3ccccc3)n2Cc2ccco2)c1=N	81	0	-	0	-	0	0
COc1ccc(CNC(=O)CN(C(=O)CCC(=O)Nc2ccccn2)c2ccc3c(c2)OCO3)cc1	0	0	0	0	0	0	-
COC(=O)c1ccccc1NC(=O)Cn1cnc2ccc(S(=O)(=O)N3CCC(C)CC3)cc2c1=O	0	0	0	0	0	0	-
CC(C(=O)N1CCCCCC1)N(c1ccc(Cl)cc1)S(C)(=O)=O (stereo not drawn)	0	0	0	0	0	0	-
CCOC(=O)C1C(C(=O)OC)=C(c2ccc(OC)cc2)c2ccc(OC)cc2N1S(=O)(=O)C(F)(F)F (stereo not drawn)	-	0	0	0	0	0	-
CCOC(=O)C1CCN(S(=O)(=O)c2c(Cl)ccc3nonc23)CC1	71.6	0	93.5	96.1	0	-	0
CCOC(=O)c1ccc(Nc2nc(N)c3cc(OC)c(OC)cc3n2)cc1	74.0	0	0	0	0	0	89.7
O=C(COc1ccc2c(-c3ccccc3)cc(=O)oc2c1)Nc1cccnc1	50.2	0	0	0	0	0	48.5
O=C(N/N=C/c1cn(-c2ccccc2)nc1-c1cc2ccccc2o1)c1ccncc1	0	0	0	0	0	0	0
O=C(c1ccc([N+](=O)[O-])cc1[N+](=O)[O-])n1cnc2ccccc21	0	0	0	0	0	0	-
Cc1occc1C(=O)N/N=C/c1ccc(-c2ccccc2)cc1	0	0	0	0	0	0	0
CN(C)S(=O)(=O)c1ccc(Nc2nc(C3CC3)nc3c2nnn3Cc2ccccc2Cl)cc1	57.3	0	0	0	0	0	65.4
COc1cc(/C=N/O)ccc1OCc1ccc(Cl)cc1	0	0	-	-	-	-	0
COc1ccc(S(=O)(=O)Nc2cccc(-c3ccc4nncn4n3)c2)cc1F	57.7	0	0	0	0	0	50.2
COc1cc2c(cc1O)CC[C@@H]1[C@@H]2CC[C@]2(C)[C@@H](O)CC[C@@H]12	61.2	0	0	0	0	0	53.5
COc1ccc(-c2nc3cc([N+](=O)[O-])ccc3o2)cc1	0	0	0	0	0	0	0
CCSc1nnc2n(-c3ccc(OC)cc3)c(=O)c3c4c(sc3n12)CCCC4	0	0	0	0	0	0	-
COc1ccc(CC(=O)Nc2cccc(-c3nnc(-c4cccc(C)c4)o3)c2)cc1OC	50.6	0	0	0	0	0	60.6
COc1cc(C(=O)N/N=C/c2cc([N+](=O)[O-])cs2)cc(OC)c1OC	67.4	0	0	0	0	0	0
CC1=C(C(=O)OC(C)C)C(c2coc3ccccc3c2=O)C2=C(CCCC2=O)N1 (stereo not drawn)	0	0	0	0	0	0	-
Cc1cc(C(=O)CSc2ncnc3ccccc23)c(C)n1C1CC1	0	0	0	0	0	0	-
CC(C)(C)c1ccc(C(=O)Nc2ccc(F)cc2)s1	0	0	0	0	0	0	0
Cc1ccccc1OCC(O)CNC1CCC(NCC(O)COc2ccccc2C)CC1 (stereo not drawn)	97	0	99	97	0	0	0
Cc1ccc(C(=O)Nc2nc3ccccc3s2)s1	0	0	0	0	0	0	0
COc1ccc(C(=O)CCNc2ccc(F)cc2)cc1	70.4	0	0	0	0	0	0
CC(C)OC(=O)CC12CN(C)CC(CC(=O)OC(C)C)(CN(C)C1)C2=O	0	0	0	0	0	0	-
CCCSc1nnc(Sc2nnnn2-c2ccccc2)s1	86.6	0	0	0	0	0	60.8
CCOC(=O)c1sc2nccc(N(C)C)c2c1N=CNOC	0	0	0	0	0	0	-
